Assay outcomes deposited in PubChem BioAssay by National Center for Advancing Translational Sciences (NCATS).
TSHR antag: human thyrotropin receptor antagonism. P16473. TSHR-expressing cells, TSH-stimulated cAMP HTRF, 2 h; hits give low values. activity change, negative = inhibition, % at 11.5 µM. 330,000 compounds, 0.2% hits;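 active = activity change below a set negative limit, meaning inhibition stronger than a set level, cut at about -70% in these data; inconclusive = activity change between two set negative limits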; also: % is scaled to controls: 0 for no effect and ±100 for the full control effect
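Inhibition of cAMP made by TSHR-expressing cells under TSH stimulation (4nM final, EC80; 2 h, 37 deg C) is quantified with a one-step lysis HTRF kit, anti-cAMP cryptate versus cAMP-d2.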
DRD3 antagonist: D3 dopamine receptor (human) antagonism; 360,000 compounds, 2.5% hits; D3R cells, DiscoveRx beta-arrestin luminescence, antagonist mode; hits give low values; max response, negative = inhibition, %; AID 652054; in the data active = max response below about -50%; inconclusive = no clear call, values can overlap the other calls; also: % is scaled to controls: 0 for no effect and ±100 for the full control effect
Target sequence (P35462 whole entry, looked up): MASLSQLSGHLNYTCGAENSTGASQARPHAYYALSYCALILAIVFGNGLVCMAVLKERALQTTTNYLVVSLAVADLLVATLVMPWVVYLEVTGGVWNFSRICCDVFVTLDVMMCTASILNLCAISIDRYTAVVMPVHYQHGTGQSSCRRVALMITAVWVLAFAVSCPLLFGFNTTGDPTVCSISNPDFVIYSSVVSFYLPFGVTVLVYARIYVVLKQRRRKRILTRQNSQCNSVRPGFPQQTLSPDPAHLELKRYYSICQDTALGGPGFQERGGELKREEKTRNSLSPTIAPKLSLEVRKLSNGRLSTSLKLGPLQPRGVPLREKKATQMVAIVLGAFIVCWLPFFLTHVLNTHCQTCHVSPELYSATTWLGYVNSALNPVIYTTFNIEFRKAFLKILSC
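Cells expressing the human receptor were seeded at 1500 cells/well, incubated overnight at 37 degrees C in 5% CO2, then exposed to library compounds with dopamine controls for 90 minutes at 37 degrees C before luminescent detection.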
D3 ag: agonists of human D3 dopamine receptor; P35462; D3R DiscoveRx beta-arrestin cells, luminescence, 90 min; max activation, %; 410,000 compounds, 0.58% hits; AID 652048; in the data active = max activation above about 30%; also: 0% is about no effect
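Agonist-mode cell screen: cells plated at 1500/well and incubated overnight at 37 °C, then exposed to library compounds for 90 min at 37 °C. Detection reagent was added for 30–60 min at room temperature, and luminescence was read.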
B2AR arrestin: recruits beta-arrestin to the human beta2-adrenergic receptor | beta-arrestin recruitment to beta2AR, cell-based reporter | AID 492947 | P07550 | 330,000 compounds, 0.02% hits | Potency, µM (doses to about 46.1 µM), for the others: at the highest dose activation, hits mostly activators; active = well fitted activation curve with a large enough effect; inconclusive = small, poorly fitted or top-dose-only effect;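 also: potency is read from the fitted curve at half-maximal effect; 0% = DMSO controls and full agonism = EC100 isoproterenol or metaproterenol; nearly all actives have a fitted effect of over 65% in size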
The depositor's hits bear a star; ! = not confirmed by another sample. This is a sample that favours compounds with a hit; in the whole collection about 2.9% have one here.

Results for COCCCNCCOCCOc1ccccc1-c1ccccc1 ?
TSHR antag: 10; DRD3 antagonist: 0; D3 ag: -25; B2AR arrestin: -1%

How did CCCCOc1cccc(C2c3c(-c4cc(C)ccc4O)n[nH]c3C(=O)N2CCOC)c1 (stereo not given) do in these assays?
D3 ag: 42*

How did Cc1ccc(-n2c(O)c(/C=N/n3cnnc3)c3ccccc3c2=O)cc1 do in these assays?
TSHR antag: 13; DRD3 antagonist: -109*!; D3 ag: 7; B2AR arrestin: 0%

What do the screens show for `COc1cccc(Cn2c(CNC(=O)C(C)C)nc3cccnc32)c1`?
D3 ag: -2

Results for CCOC(=O)[C@]12CCC=C1N(Cc1ccc3c(c1)OCO3)C(=O)[C@H](CC(=O)NCCCCc1ccccc1)C2 ?
DRD3 antagonist: -1; D3 ag: -10

Results for O=C1CCCCc2cc(O)c(O)cc21 ?
DRD3 antagonist: -2; D3 ag: 52*

How did CC1(c2nnc(-c3ccccc3)o2)CC(c2ccc(Cl)cc2)=NO1 (stereo not given) do in these assays?
TSHR antag: -5; DRD3 antagonist: 46; D3 ag: 43*; B2AR arrestin: 0%

Results for C#CCOCCOCCOCCNc1nc(N2CCN(C(=O)CCCCCCCCCCNC(=O)[C@H](CCCCN)n3cc(C)nn3)CC2)nc(N2CCN(C(=O)CCCCCCCCCCNC(=O)[C@@H]([C@H](C)O)n3cc(C)nn3)CC2)n1 ?
TSHR antag: -1; DRD3 antagonist: 22; D3 ag: 0; B2AR arrestin: 0%

What do the screens show for `CCc1ccc(NC(=S)NC2CC3CCCC(C2)N3Cc2ccccc2)cc1` (stereo not given)?
TSHR antag: 19; DRD3 antagonist: -109*; D3 ag: -11; B2AR arrestin: 3%

What do the screens show for `CC(C)c1ccc(NC(=O)CSC2=Nc3ccccc3C3=NC(CC(=O)NCc4ccco4)C(=O)N23)cc1` (stereo not given)?
D3 ag: -11

How did O=C1C=CC(=O)N1c1ccc(O)cc1 do in these assays?
TSHR antag: 8; DRD3 antagonist: -16; D3 ag: -5; B2AR arrestin: 0%

Results for COc1ccc(SCC(=O)c2cc(C)c(OC(=S)N(C)C)c(C)c2)cc1 ?
TSHR antag: -24; DRD3 antagonist: -51*; D3 ag: 0; B2AR arrestin: 0%

Results for O=C(c1ccccc1)c1cccn1CC(=O)N1CCc2ccccc2C1 ?
TSHR antag: -5; DRD3 antagonist: -54*; D3 ag: -14; B2AR arrestin: 0%

Results for Cc1c(C(=O)N2CCC(C)CC2)c(S(=O)(=O)N2CCN(c3ccc(Cl)cc3)CC2)c(C)n1C ?
D3 ag: 7

How did COc1ccc(-n2nc(C(=O)N3CCN(c4cccc(C(F)(F)F)c4)CC3)c3c4ccccc4n(C)c3c2=O)cc1Cl do in these assays?
D3 ag: -24

Results for O=C(Nc1nc2c(F)cccc2s1)c1ccc2c(c1)OCCO2 ?
D3 ag: -3

How did CC(/C=N/NC(=O)c1cc(C(C)(C)C)[nH]n1)=C\c1ccccc1 do in these assays?
TSHR antag: -4; DRD3 antagonist: -54*; D3 ag: -3; B2AR arrestin: -1%

What do the screens show for `O=C(NC(c1ccc(F)cc1)c1cnccn1)C1CCN(CCOc2ccc(Cl)cc2Cl)CC1` (stereo not given)?
DRD3 antagonist: -71*; D3 ag: -9

How did CCCCNCCOCCSc1ccc(Cl)cc1 do in these assays?
TSHR antag: 4; DRD3 antagonist: -81*; D3 ag: -7; B2AR arrestin: -1%

How did CC(C)c1ccc(-c2nnn(Cc3nc4ccccc4s3)n2)cc1 do in these assays?
TSHR antag: -10; DRD3 antagonist: -72*; D3 ag: -4; B2AR arrestin: 0%

Results for Cc1ccc(N(C)S(=O)(=O)c2cccc(C(=O)NCC(c3ccco3)N3CCCC3)c2)cc1 (stereo not given) ?
TSHR antag: 8; DRD3 antagonist: -69*; D3 ag: -21; B2AR arrestin: 3%

Results for Oc1c(C(c2ccccc2Cl)N2CCC(O)CC2)sc2nc(-c3ccco3)nn12 (stereo not given) ?
D3 ag: -12

How did Cc1nnc(SCC(=O)N2CC(=O)Nc3ccccc32)n1Cc1ccccc1 do in these assays?
TSHR antag: 12; DRD3 antagonist: -66*; D3 ag: -6; B2AR arrestin: 0%
